For part of these data: Results with a measured potency or affinity are listed apart. The source made the active and inactive calls.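 The calls were made as follows, unless noted: active = calcium signal cut by more than 3 SD below the full-agonist control yet still positive, in both repeats and the earlier primary screen; inactive = the rest.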
Experiments:
[1] = tested on: TRPC4 beta (transient receptor potential cation channel C4), mouse; assay: activators of mouse TRPC4 channel, confirmation, cell-based, Fluo4 calcium, HEK293 TRPC4beta/mu-opioid, duplicates, 10 µM (AID 2426;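 active = fluorescence ratio normalized to control raised more than 50% in primary screen plus both repeat runs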); conditions: Fluo4 calcium fluorescence, at 10 µM; stronger effect = higher value
[2] = tested on: transient receptor potential cation channel C4 beta (TRPC4), mouse; assay: activators of mouse TRPC4 channel, confirmation, cell-based, second round, Fluo4, HEK293 TRPC4beta/mu-opioid, 1 µM (AID 2461;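 active = primary screen active and over 50% activation in each of two duplicate runs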); conditions: Fluo4 calcium fluorescence, at 1 µM; stronger effect = higher value
[3] = tested on: TRPC4 (transient receptor potential cation channel C4 beta), mouse; assay: positive allosteric modulators of mouse TRPC4, confirmation, cell-based, second round, Fluo-4, HEK293 TRPC4beta/mu-opioid, 1 µM (AID 2554;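 active = primary screen hit whose fluorescence ratio, in both repeats, exceeds the weak agonist control mean by 3 SD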); conditions: DAMGO EC20, Fluo-4 calcium flux, at 1 µM; stronger effect = higher value
[4] = tested on: TRPC4 beta (transient receptor potential cation channel C4), mouse; assay: positive allosteric modulators of mouse TRPC4, confirmation, cell-based, Fluo-4, HEK293 TRPC4beta/mu-opioid (AID 2555;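 active = primary screen hit whose calcium fluorescence ratio, in both repeats, exceeds the weak agonist control mean by 3 SD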); conditions: DAMGO EC20, Fluo-4 calcium flux, at 10 µM; stronger effect = higher value
[5] = target: Short transient receptor potential channel 4 (Mus musculus) (UniProt Q9QUQ5); assay: inhibitors of mouse TRPC4 channel, confirmation, cell-based, Fluo4, HEK293 TRPC4beta/mu-opioid (AID 2636); conditions: DAMGO, Fluo4 calcium flux, at 10 µM; stronger effect = higher value
Chain of Short transient receptor potential channel 4 (Mus musculus) (Q9QUQ5 whole entry, looked up): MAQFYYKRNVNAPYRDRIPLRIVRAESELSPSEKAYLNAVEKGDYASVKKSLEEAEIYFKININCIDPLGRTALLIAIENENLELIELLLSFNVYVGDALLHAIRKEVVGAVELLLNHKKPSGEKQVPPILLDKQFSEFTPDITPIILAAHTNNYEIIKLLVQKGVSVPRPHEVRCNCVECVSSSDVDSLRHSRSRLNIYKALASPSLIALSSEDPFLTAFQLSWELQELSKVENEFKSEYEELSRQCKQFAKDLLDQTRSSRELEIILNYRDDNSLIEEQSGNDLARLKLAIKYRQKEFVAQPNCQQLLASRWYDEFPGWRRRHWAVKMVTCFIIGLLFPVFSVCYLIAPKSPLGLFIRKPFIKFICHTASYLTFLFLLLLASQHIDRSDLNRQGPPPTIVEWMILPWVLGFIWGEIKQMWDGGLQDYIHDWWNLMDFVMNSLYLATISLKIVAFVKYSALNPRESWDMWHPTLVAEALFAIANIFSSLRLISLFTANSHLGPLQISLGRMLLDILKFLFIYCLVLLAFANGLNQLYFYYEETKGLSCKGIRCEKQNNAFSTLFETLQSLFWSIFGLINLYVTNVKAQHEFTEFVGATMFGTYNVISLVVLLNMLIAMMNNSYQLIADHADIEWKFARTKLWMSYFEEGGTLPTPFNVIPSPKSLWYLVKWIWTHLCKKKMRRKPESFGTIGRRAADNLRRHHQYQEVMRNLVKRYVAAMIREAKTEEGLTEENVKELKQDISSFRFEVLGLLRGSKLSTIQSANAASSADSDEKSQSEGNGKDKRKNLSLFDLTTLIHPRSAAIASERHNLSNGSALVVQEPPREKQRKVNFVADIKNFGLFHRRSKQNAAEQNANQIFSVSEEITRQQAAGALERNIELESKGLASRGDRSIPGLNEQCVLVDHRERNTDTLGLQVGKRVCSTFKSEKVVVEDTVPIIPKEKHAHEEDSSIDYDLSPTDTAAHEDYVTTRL

[6] = target: Short transient receptor potential channel 4 (Mus musculus) (UniProt Q9QUQ5); assay: inhibitors of mouse TRPC4 channel, confirmation, cell-based, second round, Fluo4, HEK293 TRPC4beta/mu-opioid, 1 µM (AID 2637;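 active = calcium signal ratio cut to more than 3 SD under the fully stimulated control mean yet still positive, in both repeats and the primary screen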); conditions: Fluo4 calcium flux, DAMGO, at 1 µM; stronger effect = higher value
[7] = target: Short transient receptor potential channel 4 (Mus musculus) (UniProt Q9QUQ5); assay: mouse TRPC4 channel activators, dose response, cell-based, HEK293 TRPC4/mu-opioid, Fluo-4 calcium (AID 434937;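 active = primary screen activator hit with a dose response curve and TRPC4 channel activation at any tested dose; inactive = no activation, no dose response, or not a primary hit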)
[8] = target: Short transient receptor potential channel 4 (Mus musculus) (UniProt Q9QUQ5); assay: TRPC4 positive allosteric modulators, dose response, cell-based, HEK293 TRPC4/mu-opioid, Fluo-4 calcium, EC20 DAMGO (AID 434941;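 active = earlier screen potentiator hit that boosts the TRPC4 ion channel at some dose, with a dose response; inactive = no potentiation, no dose response, or not a prior hit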;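 also: calcium entry triggered by an EC20 dose of DAMGO at the co-expressed mu-opioid receptor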)
[9] = target: Short transient receptor potential channel 4 (Mus musculus) (UniProt Q9QUQ5); assay: mouse TRPC4 channel inhibitors, dose response, cell-based, HEK293 TRPC4/mu-opioid, Fluo-4 calcium (AID 434942;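 active = primary screen inhibitor hit that blocks the TRPC4 channel at some tested dose, yielding a dose curve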)
[10] = target: Short transient receptor potential channel 6 (Mus musculus) (UniProt Q61143); assay: inhibition of mouse TRPC6 channel, confirmation, selectivity assay for TRPC4 inhibitor project, cell-based, HEK293, membrane potential dye, duplicate (AID 434948;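 active = active in primary screen and both duplicates, each dropping signal beyond three positive-control SD with fluorescence still positive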); conditions: HEK293 TRPC6, membrane potential dye fluorescence, at 10 µM, stimulated with maximal-effect acetylcholine; stronger effect = higher value
Chain of Short transient receptor potential channel 6 (Mus musculus) (Q61143 whole entry, looked up): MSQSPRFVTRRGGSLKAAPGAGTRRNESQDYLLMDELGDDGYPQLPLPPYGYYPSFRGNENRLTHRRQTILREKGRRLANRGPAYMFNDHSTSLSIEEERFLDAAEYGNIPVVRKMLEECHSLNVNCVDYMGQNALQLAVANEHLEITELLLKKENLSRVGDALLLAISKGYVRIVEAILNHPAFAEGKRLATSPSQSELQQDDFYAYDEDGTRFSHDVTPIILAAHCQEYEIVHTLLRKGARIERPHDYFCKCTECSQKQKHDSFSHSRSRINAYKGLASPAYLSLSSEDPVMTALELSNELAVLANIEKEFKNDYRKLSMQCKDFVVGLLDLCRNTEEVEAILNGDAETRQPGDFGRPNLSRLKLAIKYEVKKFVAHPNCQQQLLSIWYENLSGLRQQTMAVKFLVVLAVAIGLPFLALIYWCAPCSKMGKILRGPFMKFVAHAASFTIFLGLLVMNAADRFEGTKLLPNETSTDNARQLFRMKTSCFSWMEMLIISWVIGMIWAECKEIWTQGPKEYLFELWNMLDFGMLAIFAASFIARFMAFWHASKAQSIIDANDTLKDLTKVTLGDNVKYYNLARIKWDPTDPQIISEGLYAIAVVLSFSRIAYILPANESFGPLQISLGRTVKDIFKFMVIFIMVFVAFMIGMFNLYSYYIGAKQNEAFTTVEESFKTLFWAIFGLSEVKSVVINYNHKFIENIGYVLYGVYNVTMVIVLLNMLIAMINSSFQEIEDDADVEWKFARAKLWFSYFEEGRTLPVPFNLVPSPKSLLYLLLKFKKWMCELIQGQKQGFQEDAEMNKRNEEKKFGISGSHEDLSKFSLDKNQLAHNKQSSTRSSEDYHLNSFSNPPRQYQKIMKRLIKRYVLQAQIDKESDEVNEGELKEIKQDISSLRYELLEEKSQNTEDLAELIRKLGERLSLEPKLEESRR

[11] = target: Short transient receptor potential channel 6 (Mus musculus) (UniProt Q61143); assay: activation of mouse TRPC6 channel, confirmation, selectivity assay for TRPC4 activator project, cell-based, HEK293, membrane potential dye, duplicate (AID 434950;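 active = membrane potential signal rise above negative control mean plus 3 SD in both duplicates, also active in the earlier TRPC4 screen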); conditions: HEK293 TRPC6, membrane potential fluorescence, at 10 µM; stronger effect = higher value
[12] = target: Short transient receptor potential channel 6 (Mus musculus) (UniProt Q61143); assay: TRPC6 potentiation by TRPC4 potentiator hits, confirmation, selectivity assay for TRPC4 potentiator project, HEK293 cells, membrane potential dye, duplicate (AID 434952;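 active = compound raising the membrane signal above positive-control mean plus 3 SD in both repeats, and a primary screen hit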); conditions: HEK293 TRPC6, membrane potential dye fluorescence, at 10 µM, maximal acetylcholine added after compound; stronger effect = higher value
[13] = target: Short transient receptor potential channel 4 (Mus musculus) (UniProt Q9QUQ5); assay: calcium flux activators in TRPC4/5HT1a cells, counter-screen for TRPC4 activator project, cell-based, second counter screen, HEK293 TRPC4/5HT1a, Fluo-4 (AID 434977;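 active = calcium signal rise above buffer-control mean plus 5 SD in both duplicates, and also a hit in the primary screen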); conditions: Fluo-4 calcium flux, at 10 µM; stronger effect = higher value
[14] = calcium flux inhibitors in TRPC4/5HT1a cells, confirmation, counter-screen for TRPC4 inhibitor project, cell-based, second counter screen, HEK293 TRPC4/5HT1a, Fluo-4 (AID 434978;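 active = primary screen active whose calcium signal fell more than 3 SD beyond the full-serotonin control mean in both duplicate plates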;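 as to outcome: serotonin given first at submaximal then at maximal dose after compound preincubation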); conditions: Fluo-4 calcium flux, at 10 µM, serotonin added to trigger calcium flux; stronger effect = higher value
[15] = tested on: TRPC4 (mouse), co-expressed with 5HT1a in HEK293; assay: calcium flux potentiators in TRPC4/5HT1a cells, confirmation, counter-screen for TRPC4 potentiator project, cell-based, second counter screen, HEK293 TRPC4/5HT1a, Fluo-4 (AID 434979;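 active = signal rise over 3 SD above mean of control wells given weak agonist, in both repeats and first screen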); conditions: Fluo-4 calcium flux, at 10 µM, serotonin added at its EC20 dose; stronger effect = higher value
[16] = calcium flux activation in mu-opioid HEK293 cells, confirmation, counter-screen for TRPC4 activator project, cell-based, HEK293 mu-opioid receptor line (AID 449723;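 active = hit in primary screen, with calcium signal over 5 SD above buffer well mean in both duplicates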;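 also: counter screen cells carry the mu-opioid receptor alone and lack TRPC4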); conditions: Fluo-4 calcium fluorescence, at 10 µM; stronger effect = higher value
[17] = calcium flux enhancement in mu-opioid HEK293 cells, confirmation, counter-screen for TRPC4 allosteric potentiator project, cell-based, HEK293 mu-opioid receptor line (AID 449724;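 active = calcium signal rise more than 3 SD above the low-dose agonist control mean, in both duplicate plates and the primary screen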); conditions: Fluo-4 calcium flux, at 10 µM, compound added before EC20 DAMGO stimulus; stronger effect = higher value

Cc1cc(N2CCOCC2)nc(NCc2ccccc2)n1
inactive: outcome [1] | outcome [2] | outcome [3] | outcome [4] | outcome [5] | outcome [6] | outcome [7] | outcome [8] | outcome [9] | outcome [10] | outcome [11] | outcome [12] | outcome [13] | outcome [14] | outcome [15] | outcome [16] | outcome [17]

OCCN(CCO)c1ncnc2c1sc1nc(N3CCOCC3)c3c(c12)CCCC3
inactive: outcome [1] | outcome [2] | outcome [3] | outcome [5] | outcome [6] | outcome [7] | outcome [8] | outcome [9] | outcome [10] | outcome [11] | outcome [12] | outcome [13] | outcome [14] | outcome [16] | outcome [17]
active: potentiation [4] 10% | potentiation [15] 27.8%

COc1ccccc1CCc1nnc(CCC(=O)NCCCOc2cccnc2)o1
active: inhibition [5] 48%
inactive: outcome [1] | outcome [2] | outcome [3] | outcome [4] | outcome [6] | outcome [7] | outcome [8] | outcome [9] | outcome [10] | outcome [11] | outcome [12] | outcome [13] | outcome [14] | outcome [15] | outcome [16] | outcome [17]

COCCSc1ccccc1C(=O)N1CCC(Cc2ccccc2)CC1
inactive: outcome [1] | outcome [2] | outcome [3] | outcome [4] | outcome [5] | outcome [6] | outcome [7] | outcome [8] | outcome [9] | outcome [10] | outcome [11] | outcome [12] | outcome [13] | outcome [14] | outcome [15] | outcome [16] | outcome [17]

Cc1cc(NC(=O)C(C)SCC(=O)N(Cc2ccccc2)c2ccccc2)no1 (stereo not given)
inactive: outcome [1] | outcome [2] | outcome [3] | outcome [4] | outcome [6] | outcome [7] | outcome [8] | outcome [9] | outcome [10] | outcome [11] | outcome [12] | outcome [13] | outcome [15] | outcome [16] | outcome [17]
active: inhibition [5] 90% | inhibition [14] 25.3%

CCc1ccc(Nc2n[n+](-c3ccccc3)c(/C=C/c3ccccc3)s2)cc1
inactive: outcome [1] | outcome [2] | outcome [3] | outcome [5] | outcome [6] | outcome [7] | outcome [8] | outcome [9] | outcome [10] | outcome [11] | outcome [12] | outcome [13] | outcome [14] | outcome [16] | outcome [17]
active: potentiation [4] 14% | potentiation [15] 14.8%

CC(C)CN(C(=O)COC(=O)CCC(=O)c1ccc(Cl)cc1)c1c(N)n(Cc2ccccc2)c(=O)[nH]c1=O
inactive: outcome [1] | outcome [2] | outcome [3] | outcome [4] | outcome [5] | outcome [6] | outcome [7] | outcome [8] | outcome [9] | outcome [10] | outcome [11] | outcome [12] | outcome [13] | outcome [14] | outcome [15] | outcome [16] | outcome [17]

Cc1cc(Oc2ccc(C(C)(C)C)cc2)nc(N2CCOCC2)n1
inactive: outcome [1] | outcome [2] | outcome [3] | outcome [5] | outcome [6] | outcome [7] | outcome [8] | outcome [9] | outcome [10] | outcome [11] | outcome [12] | outcome [13] | outcome [14] | outcome [16] | outcome [17]
active: potentiation [4] 7% | potentiation [15] 21.6%

COc1ccc(-c2cc(C3CCN(c4cc(Cl)nc(N)n4)CC3)[nH]n2)cc1
active: potentiation [4] 20% | potentiation [15] 80.5%
inactive: outcome [1] | outcome [2] | outcome [3] | outcome [5] | outcome [6] | outcome [7] | outcome [8] | outcome [9] | outcome [10] | outcome [11] | outcome [12] | outcome [13] | outcome [14] | outcome [16] | outcome [17]

CC1=NN(C(=O)COc2ccc(C)c(C)c2)C(O)(c2ccc(Cl)cc2)C1 (stereo not given)
inactive: outcome [1] | outcome [2] | outcome [3] | outcome [4] | outcome [5] | outcome [6] | outcome [7] | outcome [8] | outcome [9] | outcome [10] | outcome [11] | outcome [12] | outcome [13] | outcome [14] | outcome [15] | outcome [16] | outcome [17]

O=c1c2ccccc2oc2nc(C3CCCCC3)n(Cc3ccco3)c(=O)c12
inactive: outcome [1] | outcome [2] | outcome [5] | outcome [6] | outcome [7] | outcome [8] | outcome [9] | outcome [10] | outcome [11] | outcome [12] | outcome [13] | outcome [14] | outcome [16] | outcome [17]
active: potentiation [3] 10% | potentiation [4] 11% | potentiation [15] 30.7%

NC(=O)C(c1cccc(Cl)c1)c1ncc(C(F)(F)F)cc1Cl (stereo not given)
active: potentiation [15] 7.72%
inactive: outcome [1] | outcome [2] | outcome [3] | outcome [4] | outcome [5] | outcome [6] | outcome [7] | outcome [8] | outcome [9] | outcome [10] | outcome [11] | outcome [12] | outcome [13] | outcome [14] | outcome [16] | outcome [17]

CCOc1ccc(S(=O)(=O)N2CCN(C(=S)NC3CC3)CC2)cc1
active: potentiation [4] 9% | potentiation [15] 30.7%
inactive: outcome [1] | outcome [2] | outcome [3] | outcome [5] | outcome [6] | outcome [7] | outcome [8] | outcome [9] | outcome [10] | outcome [11] | outcome [12] | outcome [13] | outcome [14] | outcome [16] | outcome [17]

COc1ccc(N(C(=O)c2snc(C(N)=O)c2N)C(C(=O)NC2CCCCC2)c2ccc(C)o2)c(OC)c1 (stereo not given)
inactive: outcome [1] | outcome [2] | outcome [3] | outcome [4] | outcome [5] | outcome [6] | outcome [7] | outcome [8] | outcome [9] | outcome [10] | outcome [11] | outcome [12] | outcome [13] | outcome [14] | outcome [15] | outcome [16] | outcome [17]

COc1cccc(NC(=O)COc2c(F)c(F)c(C(F)(F)F)c(F)c2F)c1
inactive: outcome [1] | outcome [2] | outcome [3] | outcome [4] | outcome [5] | outcome [6] | outcome [7] | outcome [8] | outcome [9] | outcome [10] | outcome [11] | outcome [12] | outcome [13] | outcome [14] | outcome [15] | outcome [16] | outcome [17]

From PubChem BioAssay
